Columns and labels:
[1] = molecular target: T1, Serine/threonine-protein kinase BRSK1 (Homo sapiens) (UniProt Q8TDC3); conditions: at 1 µM
T1 sequence (whole entry): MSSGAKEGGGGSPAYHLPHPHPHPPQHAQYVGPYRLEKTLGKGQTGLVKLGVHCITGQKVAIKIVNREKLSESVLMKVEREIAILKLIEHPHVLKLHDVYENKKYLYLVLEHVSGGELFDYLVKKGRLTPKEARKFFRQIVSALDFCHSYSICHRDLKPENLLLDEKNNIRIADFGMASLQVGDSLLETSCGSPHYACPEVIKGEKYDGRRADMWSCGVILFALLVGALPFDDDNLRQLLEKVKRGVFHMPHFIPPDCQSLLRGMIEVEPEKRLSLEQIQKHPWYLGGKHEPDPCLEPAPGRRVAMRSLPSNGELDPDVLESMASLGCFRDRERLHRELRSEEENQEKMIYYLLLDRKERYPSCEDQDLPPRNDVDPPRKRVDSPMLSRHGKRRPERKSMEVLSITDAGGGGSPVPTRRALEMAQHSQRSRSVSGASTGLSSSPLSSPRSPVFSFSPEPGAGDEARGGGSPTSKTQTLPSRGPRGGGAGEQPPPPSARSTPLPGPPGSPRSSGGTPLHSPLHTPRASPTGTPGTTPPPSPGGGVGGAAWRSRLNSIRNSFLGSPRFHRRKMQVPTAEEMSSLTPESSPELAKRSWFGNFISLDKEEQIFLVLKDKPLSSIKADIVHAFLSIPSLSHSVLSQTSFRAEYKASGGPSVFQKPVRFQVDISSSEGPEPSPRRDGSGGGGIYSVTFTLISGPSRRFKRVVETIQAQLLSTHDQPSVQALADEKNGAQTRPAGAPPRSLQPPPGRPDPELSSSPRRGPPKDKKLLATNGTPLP

[2] = molecular target: T1, Serine/threonine-protein kinase BRSK1 (Homo sapiens); conditions: at 10 µM
[3] = molecular target: T2, Serine/threonine-protein kinase BRSK2 (Homo sapiens) (UniProt Q8IWQ3); conditions: at 1 µM
T2 sequence (whole entry): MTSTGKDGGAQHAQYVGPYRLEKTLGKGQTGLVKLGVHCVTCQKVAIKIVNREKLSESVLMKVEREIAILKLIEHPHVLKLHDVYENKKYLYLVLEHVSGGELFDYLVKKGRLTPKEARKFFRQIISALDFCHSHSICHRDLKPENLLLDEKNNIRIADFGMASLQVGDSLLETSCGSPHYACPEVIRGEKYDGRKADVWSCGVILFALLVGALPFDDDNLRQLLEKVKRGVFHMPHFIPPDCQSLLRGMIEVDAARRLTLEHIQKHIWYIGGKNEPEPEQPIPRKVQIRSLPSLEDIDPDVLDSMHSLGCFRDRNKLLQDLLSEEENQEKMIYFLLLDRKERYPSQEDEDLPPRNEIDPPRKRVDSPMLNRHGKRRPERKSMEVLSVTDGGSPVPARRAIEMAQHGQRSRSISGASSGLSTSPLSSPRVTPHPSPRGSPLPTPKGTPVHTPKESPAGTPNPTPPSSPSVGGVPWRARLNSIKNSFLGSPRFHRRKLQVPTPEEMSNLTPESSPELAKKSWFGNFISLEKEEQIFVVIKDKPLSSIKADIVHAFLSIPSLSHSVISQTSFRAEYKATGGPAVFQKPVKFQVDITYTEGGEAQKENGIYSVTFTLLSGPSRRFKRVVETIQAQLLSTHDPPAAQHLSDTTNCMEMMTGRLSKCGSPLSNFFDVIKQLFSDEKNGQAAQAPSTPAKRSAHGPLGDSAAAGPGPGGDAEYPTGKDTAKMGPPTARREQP

[4] = molecular target: T2, Serine/threonine-protein kinase BRSK2 (Homo sapiens); conditions: at 10 µM
[5] = molecular target: T3, Cyclin-dependent kinase 1/cyclin B1 (Homo sapiens) (UniProt P06493+P14635); conditions: at 1 µM
T3 sequence (P06493 whole entry, looked up): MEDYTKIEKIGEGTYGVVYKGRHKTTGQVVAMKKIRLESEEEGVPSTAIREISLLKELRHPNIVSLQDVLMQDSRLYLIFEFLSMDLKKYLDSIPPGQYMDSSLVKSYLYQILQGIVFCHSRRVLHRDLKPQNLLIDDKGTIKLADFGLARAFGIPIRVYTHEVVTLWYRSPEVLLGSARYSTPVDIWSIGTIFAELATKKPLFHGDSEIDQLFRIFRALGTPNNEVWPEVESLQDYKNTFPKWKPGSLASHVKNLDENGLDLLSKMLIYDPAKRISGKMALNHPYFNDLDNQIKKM
T3 sequence (P14635 whole entry, looked up): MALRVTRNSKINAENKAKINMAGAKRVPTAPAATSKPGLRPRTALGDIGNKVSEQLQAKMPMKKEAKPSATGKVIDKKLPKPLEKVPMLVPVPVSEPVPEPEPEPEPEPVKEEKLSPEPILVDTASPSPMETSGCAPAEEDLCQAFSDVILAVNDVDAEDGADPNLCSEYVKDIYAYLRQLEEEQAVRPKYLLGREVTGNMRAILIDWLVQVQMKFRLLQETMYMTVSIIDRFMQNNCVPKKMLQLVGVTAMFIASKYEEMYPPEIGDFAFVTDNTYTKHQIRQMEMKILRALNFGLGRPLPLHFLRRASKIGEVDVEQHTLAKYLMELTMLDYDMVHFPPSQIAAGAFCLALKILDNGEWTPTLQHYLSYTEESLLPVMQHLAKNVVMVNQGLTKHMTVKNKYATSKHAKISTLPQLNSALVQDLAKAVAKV

[6] = molecular target: T3, Cyclin-dependent kinase 1/cyclin B1 (Homo sapiens); conditions: at 10 µM
[7] = molecular target: T4, Cyclin-dependent kinase 2/cyclin A (Homo sapiens) (UniProt P24941+P20248+P78396); conditions: at 10 µM
[8] = molecular target: T5, Cyclin-dependent kinase 2/cyclin E (Homo sapiens) (UniProt P24864+P24941+O96020); conditions: at 1 µM
[9] = molecular target: T5, Cyclin-dependent kinase 2/cyclin E (Homo sapiens); conditions: at 10 µM
[10] = molecular target: T6, CDK3/cyclin E (Homo sapiens) (UniProt P24864+O96020+Q00526); conditions: at 1 µM
T6 sequence (O96020 whole entry, looked up): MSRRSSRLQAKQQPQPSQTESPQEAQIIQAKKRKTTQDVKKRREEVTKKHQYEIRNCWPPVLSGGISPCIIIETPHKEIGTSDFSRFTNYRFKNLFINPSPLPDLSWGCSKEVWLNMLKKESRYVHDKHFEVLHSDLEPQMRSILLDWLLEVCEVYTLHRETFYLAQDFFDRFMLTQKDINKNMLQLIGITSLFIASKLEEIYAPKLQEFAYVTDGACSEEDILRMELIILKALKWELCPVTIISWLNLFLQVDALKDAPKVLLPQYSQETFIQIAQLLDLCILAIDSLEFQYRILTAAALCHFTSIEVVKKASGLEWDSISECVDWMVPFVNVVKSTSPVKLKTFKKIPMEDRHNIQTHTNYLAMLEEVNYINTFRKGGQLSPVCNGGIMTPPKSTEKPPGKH
T6 sequence (P24864 whole entry, looked up): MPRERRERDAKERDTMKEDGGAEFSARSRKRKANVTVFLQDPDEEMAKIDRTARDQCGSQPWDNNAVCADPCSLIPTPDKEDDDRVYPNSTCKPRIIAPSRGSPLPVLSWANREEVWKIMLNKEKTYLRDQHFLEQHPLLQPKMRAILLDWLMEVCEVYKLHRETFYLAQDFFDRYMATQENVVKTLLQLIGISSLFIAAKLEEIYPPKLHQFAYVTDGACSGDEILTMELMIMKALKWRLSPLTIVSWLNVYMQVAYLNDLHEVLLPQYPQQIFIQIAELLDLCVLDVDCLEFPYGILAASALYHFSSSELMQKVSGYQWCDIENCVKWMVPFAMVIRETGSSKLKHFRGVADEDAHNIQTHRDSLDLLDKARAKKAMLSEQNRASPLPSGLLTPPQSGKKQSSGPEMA
T6 sequence (Q00526 whole entry, looked up): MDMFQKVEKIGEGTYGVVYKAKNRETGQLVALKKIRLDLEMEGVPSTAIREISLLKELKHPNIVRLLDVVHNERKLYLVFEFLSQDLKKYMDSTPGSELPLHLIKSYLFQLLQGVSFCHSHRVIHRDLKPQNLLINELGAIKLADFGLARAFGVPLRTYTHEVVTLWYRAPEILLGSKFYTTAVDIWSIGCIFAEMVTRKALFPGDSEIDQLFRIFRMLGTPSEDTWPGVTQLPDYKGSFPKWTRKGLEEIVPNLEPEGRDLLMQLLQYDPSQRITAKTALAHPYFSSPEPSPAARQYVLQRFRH

[11] = molecular target: T6, CDK3/cyclin E (Homo sapiens); conditions: at 10 µM
[12] = molecular target: T7, Cyclin-dependent kinase 5/CDK5 activator 1 (Homo sapiens) (UniProt Q00535+Q15078); conditions: at 1 µM
T7 sequence (Q00535 whole entry): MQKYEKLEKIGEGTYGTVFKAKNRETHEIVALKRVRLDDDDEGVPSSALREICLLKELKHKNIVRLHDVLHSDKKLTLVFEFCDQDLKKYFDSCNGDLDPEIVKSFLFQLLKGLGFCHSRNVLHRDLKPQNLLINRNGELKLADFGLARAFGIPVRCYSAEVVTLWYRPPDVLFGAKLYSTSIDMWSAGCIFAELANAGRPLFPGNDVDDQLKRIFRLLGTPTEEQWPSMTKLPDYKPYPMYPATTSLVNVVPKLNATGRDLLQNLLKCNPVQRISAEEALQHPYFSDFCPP
T7 sequence (Q15078 99-307 partner limits assumed): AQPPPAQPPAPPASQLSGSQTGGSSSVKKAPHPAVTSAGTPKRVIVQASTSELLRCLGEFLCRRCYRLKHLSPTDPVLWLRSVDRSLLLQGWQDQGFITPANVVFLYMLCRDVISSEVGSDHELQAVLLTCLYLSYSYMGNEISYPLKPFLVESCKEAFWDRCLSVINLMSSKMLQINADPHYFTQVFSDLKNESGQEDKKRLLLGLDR

[13] = molecular target: T7, Cyclin-dependent kinase 5/CDK5 activator 1 (Homo sapiens); conditions: at 10 µM
[14] = molecular target: T7, Cyclin-dependent kinase 5/CDK5 activator 1 (Homo sapiens); conditions: at 1 µM; remark: listed apart in the source
[15] = molecular target: T7, Cyclin-dependent kinase 5/CDK5 activator 1 (Homo sapiens); conditions: at 10 µM; remark: listed apart in the source
[16] = molecular target: T8, CDK6/cyclin D3 (Homo sapiens) (UniProt P30281+Q00534); conditions: at 1 µM
[17] = molecular target: T8, CDK6/cyclin D3 (Homo sapiens); conditions: at 10 µM
[18] = molecular target: T9, Cyclin-dependent kinase 7/ cyclin H (Homo sapiens) (UniProt P51946+P50613); conditions: at 1 µM
[19] = molecular target: T9, Cyclin-dependent kinase 7/ cyclin H (Homo sapiens); conditions: at 10 µM
[20] = molecular target: T4, Cyclin-dependent kinase 2/cyclin A (Homo sapiens); conditions: at 1 µM

Structure (SMILES)	residual activity [1] [%]	residual activity [2] [%]	residual activity [3] [%]	residual activity [4] [%]	residual activity [5] [%]	residual activity [6] [%]	residual activity [7] [%]	residual activity [8] [%]	residual activity [9] [%]	residual activity [10] [%]	residual activity [11] [%]	residual activity [12] [%]	residual activity [13] [%]	residual activity [14] [%]	residual activity [15] [%]	residual activity [16] [%]	residual activity [17] [%]	residual activity [18] [%]	residual activity [19] [%]	residual activity [20] [%]
O=c1cc(N2CCOCC2)oc2c1ccc1ccccc12	91	96	102	108	106	91	87	95	97	102	79	80	67	100	81	100	89	86	88	
NC(=O)Nc1sc(-c2ccc(F)cc2)cc1C(N)=O	55	15	83	18	100	57	21	79	26	73	43	70	33	81	33	78	33	87	61	59
CCN(CC)CCNC(=O)c1c(C)[nH]c(/C=C2\C(=O)Nc3ccc(Cl)cc32)c1C	6	9	29	10		57	69	98	65			77	22	72	28	70	13	15	2	134
N#C/C(=C1/Nc2ccccc2S1)c1ccnc(NCCc2cccnc2)n1	80	45	96	29			33			84	44	74	54	88	49	100	63	80	54	81
COc1ccc(Cl)cc1NC(=O)Nc1cc(C)nc2ccccc12	60	64	77	100			88			93	91				77	95	83	80	90	
CN(C)S(=O)(=O)c1ccc2c(c1)/C(=C/c1cc3c([nH]1)CCCC3)C(=O)N2	97	75	40	50	88	95	77	96	97	87	83	90	98	90	87	96	87	25	16	87
O=C1Cc2c([nH]c3ccc([N+](=O)[O-])cc23)-c2ccccc2N1			32	20	47	23	10		11		6	9	6	6	6	60	26			14
O=C1Cc2c([nH]c3ccc(Br)cc23)-c2ccccc2N1	64	37			52	9		36	2	54	9			47	9	78	30	91	80	
O=C(Nc1nc2ccccc2n1CCN1CCOCC1)c1cccc([N+](=O)[O-])c1	83	78			114	103		106	104							88	88	75	77	
CSc1nc(-c2ccc(F)cc2)c(-c2ccnc(NC(C)c3ccccc3)c2)[nH]1 (stereo not drawn)	100	55			98	86	80	96	86	93	84		101					100	67	
Nc1nccc(-c2c(-c3ccc(F)cc3)ncn2C2CCNCC2)n1			128	82	115		77											100	68	79
CN([C@@H](Cc1ccc(OS(=O)(=O)c2cccc3cnccc23)cc1)C(=O)N1CCN(c2ccccc2)CC1)S(=O)(=O)c1cccc2cnccc12		74		79			98													
N#C/C(=C\c1ccc(O)c(O)c1)C(=O)NCc1ccccc1							85			100	81									
COc1ccc(COc2ccc(Cc3cnc(N)nc3N)cc2OC)cc1			99	115		109														
CCCCc1c(-c2ccc(OC)cc2)[nH]c2nccnc12			104		31	26	25	30	46	40	32	19	33	25	38	87	58	84	44	48
Nc1ncnc2c1c(-c1ccc(Oc3ccccc3)cc1)cn2C1CCCC1	17		63	61	104	85	72	94	79	90	81	78	58	80	76	85	66	78	95	113
NC(=O)c1cccc(-c2cc(Nc3ccc(OC(F)(F)F)cc3)ncn2)c1							94					93	65						91	139
CCCCc1c(-c2ccc(O)cc2)[nH]c2nccnc12	88	88			29	18		20	16	29	6					89	33	78	51	
COc1cc2nccc(Oc3ccc(NC(=O)Nc4cc(C)on4)c(Cl)c3)c2cc1OC	65	46					99									96	99	99	107	106

Structure (SMILES)	residual activity [1] [%]	residual activity [2] [%]	residual activity [3] [%]	residual activity [4] [%]	residual activity [5] [%]	residual activity [6] [%]	residual activity [7] [%]	residual activity [8] [%]	residual activity [9] [%]	residual activity [10] [%]	residual activity [11] [%]	residual activity [12] [%]	residual activity [13] [%]	residual activity [14] [%]	residual activity [15] [%]	residual activity [16] [%]	residual activity [17] [%]	residual activity [18] [%]	residual activity [19] [%]	residual activity [20] [%]
CCN1/C(=C/C(C)=O)Sc2ccc(OC)cc21								81	76	82	80				71			82	81	
O=S(=O)(c1cccc2cnccc12)N1CCCNCC1		84		80																
O=S(=O)(NCCNC/C=C/c1ccc(Br)cc1)c1cccc2cnccc12	80	53									59				63				41	
N#Cc1c(NC(=O)c2cccc3ccccc23)sc2c1CCCC2				90			90	96	94								90			96
CCOc1nc(NC(=O)Cc2cc(OC)ccc2OC)cc(N)c1C#N										82						100				
CC(C)[C@H](CO)Nc1nc(Nc2cc(N)cc(Cl)c2)c2ncn(C(C)C)c2n1	91	75												20	2			43	6	
COc1ccc(CNC(=O)Nc2ncc([N+](=O)[O-])s2)cc1							79			68	26								69	78
NCCNc1ncc(C(N)=O)c(Nc2cccc(C(F)(F)F)c2)n1						43	65		47			77	25	70	33			78	49	131
CCOC(=O)c1c(C)[nH]c(/C=C2\C(=O)Nc3ccccc32)c1C							100	99	95	100	90					93	95			140
CC(C)N(CCC(=O)c1ccc2ccccc2c1)Cc1ccccc1	87									86	77	87		79	81	87	78	83	82	
COc1ccc(-c2cnc3c(-c4ccsc4)cnn3c2)cc1								99	96	85			88	85		85	96	90		
Fc1ccc(-c2nc3n(c2-c2ccncc2)CCS3)cc1	99	100			100	95	89		94							124				83
COc1cc2ncnc(Nc3cccc(Cl)c3)c2cc1OC	14	17						109	105	105		113	107				100			138
c1ccc(-c2cnc(Nc3ccc(OCCN4CCCC4)cc3)s2)cc1	46	42			113	62	70			81	43	64	17	71	25	38	6	70	39	147
O=C(Nc1ccc(Cl)cc1)c1ccccc1NCc1ccncc1		126														102	102		124	126
O=C1Nc2ccccc2/C1=C\c1c(Cl)[nH]c2ccccc12		46				68	57	82	58		55		40		40		32		59	83
COc1cc2c(cc1OC)-c1n[nH]c(Nc3cccc(F)c3)c1C2			104		114	103		98	68	78	46	82	53	81	61	76	71	83	75	
O=C1NC(=O)C(c2cn(CCCn3ccnc3)c3ccccc23)=C1Nc1ccccc1	59	75					21	76	24	51	13	64	20	71	24	82	68	77	64	103
Cn1sc(=O)n(Cc2ccccc2)c1=O	86	83					79	96	95	83	79	81	81	97	97	89	82	99	86	79

— ChEMBL document CHEMBL2218924, “A broad activity screen in support of a chemogenomic map for kinase signalling research and drug discovery” (Biochem J, 2013)
